# Results taken from the supplement of paper PMC6411743.
# ± gives the standard deviation of the averaged measurements. Of roughly 6,200 targets only a part is listed; those with the largest changes were picked by preference.
# Legend:
# Assay in all cases: NP40-soluble protein abundance relative to vehicle (solubility fold change) (ratio); higher = more soluble protein in presence of AMP-PNP
# [1] = target: T1, A0A087WUT6|O60841 (UniProt O60841)
# T1 sequence (whole entry): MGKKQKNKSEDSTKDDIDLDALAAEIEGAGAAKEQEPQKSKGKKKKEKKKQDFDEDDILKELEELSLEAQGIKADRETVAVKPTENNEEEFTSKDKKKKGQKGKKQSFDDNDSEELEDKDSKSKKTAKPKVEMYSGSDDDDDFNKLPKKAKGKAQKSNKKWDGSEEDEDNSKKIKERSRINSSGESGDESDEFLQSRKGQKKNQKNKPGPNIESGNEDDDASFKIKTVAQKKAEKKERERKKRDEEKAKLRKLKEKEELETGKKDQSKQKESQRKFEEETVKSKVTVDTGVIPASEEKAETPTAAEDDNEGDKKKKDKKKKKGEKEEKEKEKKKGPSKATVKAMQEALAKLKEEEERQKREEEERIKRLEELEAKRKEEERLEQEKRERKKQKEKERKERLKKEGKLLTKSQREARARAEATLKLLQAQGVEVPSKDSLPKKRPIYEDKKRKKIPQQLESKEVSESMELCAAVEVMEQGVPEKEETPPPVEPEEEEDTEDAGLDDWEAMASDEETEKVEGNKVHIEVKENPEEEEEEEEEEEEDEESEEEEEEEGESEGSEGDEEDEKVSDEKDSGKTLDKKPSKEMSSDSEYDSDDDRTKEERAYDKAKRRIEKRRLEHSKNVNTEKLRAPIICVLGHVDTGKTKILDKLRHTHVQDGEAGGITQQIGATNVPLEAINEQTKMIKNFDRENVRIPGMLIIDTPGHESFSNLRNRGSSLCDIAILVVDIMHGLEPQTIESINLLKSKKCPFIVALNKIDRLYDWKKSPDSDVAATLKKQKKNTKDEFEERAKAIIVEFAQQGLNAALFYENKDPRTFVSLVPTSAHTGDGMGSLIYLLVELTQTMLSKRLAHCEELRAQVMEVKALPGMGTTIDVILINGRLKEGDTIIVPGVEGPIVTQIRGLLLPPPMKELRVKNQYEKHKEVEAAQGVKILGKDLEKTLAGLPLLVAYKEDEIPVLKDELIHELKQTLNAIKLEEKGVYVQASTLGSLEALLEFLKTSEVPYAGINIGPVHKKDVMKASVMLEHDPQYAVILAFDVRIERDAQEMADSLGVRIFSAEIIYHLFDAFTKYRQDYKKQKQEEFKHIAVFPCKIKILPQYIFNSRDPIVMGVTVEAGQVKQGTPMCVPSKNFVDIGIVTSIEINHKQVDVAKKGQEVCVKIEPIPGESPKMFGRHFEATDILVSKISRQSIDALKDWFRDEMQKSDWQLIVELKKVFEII
# In short: (§1)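 Eight concentrations, 0.1 to 10 mM, were tested on Jurkat crude lysate for 10 min at room temperature and then 3 min at 37 °C, in three independent experiments. The lysate was solubilised with 0.8% NP40 and benzonase, ultracentrifuged, and the supernatant TMT-labelled for LC-MS/MS. Each value is the fold change against the detergent-processed vehicle in its own replicate, from vsn-normalised intensities.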
# [2] = target: T2, A0A087WUU7|Q96GX5|Q96GX5-3|Q96GX5-2 (UniProt Q96GX5)
# T2 sequence (whole entry): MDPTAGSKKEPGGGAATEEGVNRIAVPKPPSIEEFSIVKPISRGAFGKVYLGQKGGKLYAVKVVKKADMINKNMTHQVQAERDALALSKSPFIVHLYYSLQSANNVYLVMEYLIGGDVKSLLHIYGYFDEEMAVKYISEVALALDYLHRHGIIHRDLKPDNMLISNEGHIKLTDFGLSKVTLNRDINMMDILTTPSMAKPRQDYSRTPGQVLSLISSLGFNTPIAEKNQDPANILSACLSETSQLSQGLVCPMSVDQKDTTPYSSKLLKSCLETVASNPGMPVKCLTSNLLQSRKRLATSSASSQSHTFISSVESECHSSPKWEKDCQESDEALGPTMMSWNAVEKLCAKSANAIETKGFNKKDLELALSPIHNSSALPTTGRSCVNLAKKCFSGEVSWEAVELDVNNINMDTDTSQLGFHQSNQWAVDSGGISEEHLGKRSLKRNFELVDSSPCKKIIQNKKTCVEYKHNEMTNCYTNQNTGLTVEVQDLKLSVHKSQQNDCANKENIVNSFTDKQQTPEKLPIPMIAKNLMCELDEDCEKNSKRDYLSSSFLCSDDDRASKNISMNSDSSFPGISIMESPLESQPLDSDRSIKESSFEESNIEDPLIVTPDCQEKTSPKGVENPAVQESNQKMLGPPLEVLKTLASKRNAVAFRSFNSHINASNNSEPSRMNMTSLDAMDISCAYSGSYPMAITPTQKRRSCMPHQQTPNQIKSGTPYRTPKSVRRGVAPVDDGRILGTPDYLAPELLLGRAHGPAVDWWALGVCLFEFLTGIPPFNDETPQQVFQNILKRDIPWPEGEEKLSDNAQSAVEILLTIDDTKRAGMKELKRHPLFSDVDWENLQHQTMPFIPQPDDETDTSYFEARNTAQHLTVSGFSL
# In short: as §1
# [3] = target: T3, A0A087WV73|P46087|P46087-2|P46087-4 (UniProt P46087)
# T3 sequence (whole entry): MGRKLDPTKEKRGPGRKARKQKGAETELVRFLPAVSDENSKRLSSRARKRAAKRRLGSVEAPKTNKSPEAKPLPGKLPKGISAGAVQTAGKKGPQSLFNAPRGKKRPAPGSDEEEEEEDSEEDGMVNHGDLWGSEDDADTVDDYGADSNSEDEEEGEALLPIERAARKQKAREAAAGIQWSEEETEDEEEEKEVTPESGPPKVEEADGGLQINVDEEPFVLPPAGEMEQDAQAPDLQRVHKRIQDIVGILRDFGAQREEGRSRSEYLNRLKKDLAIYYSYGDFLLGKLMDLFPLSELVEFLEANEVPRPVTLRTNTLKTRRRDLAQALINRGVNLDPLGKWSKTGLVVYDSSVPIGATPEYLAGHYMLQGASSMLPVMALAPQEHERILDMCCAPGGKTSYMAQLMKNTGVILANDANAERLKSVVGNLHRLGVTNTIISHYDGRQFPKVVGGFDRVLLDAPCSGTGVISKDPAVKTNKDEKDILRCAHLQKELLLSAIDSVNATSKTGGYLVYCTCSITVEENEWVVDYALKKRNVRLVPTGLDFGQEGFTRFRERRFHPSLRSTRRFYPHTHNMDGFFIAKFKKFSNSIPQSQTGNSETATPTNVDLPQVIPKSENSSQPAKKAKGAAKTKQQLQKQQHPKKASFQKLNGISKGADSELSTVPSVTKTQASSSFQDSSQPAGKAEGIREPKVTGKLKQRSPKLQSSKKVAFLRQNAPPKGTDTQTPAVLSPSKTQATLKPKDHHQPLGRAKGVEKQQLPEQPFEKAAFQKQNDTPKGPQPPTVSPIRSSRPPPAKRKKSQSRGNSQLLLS
# In short: as §1
# [4] = target: A0A087WW88|Q9UQN3 (UniProt Q9UQN3)
# A0A087WW88|Q9UQN3, sequence (Q9UQN3 whole entry, one chain of several): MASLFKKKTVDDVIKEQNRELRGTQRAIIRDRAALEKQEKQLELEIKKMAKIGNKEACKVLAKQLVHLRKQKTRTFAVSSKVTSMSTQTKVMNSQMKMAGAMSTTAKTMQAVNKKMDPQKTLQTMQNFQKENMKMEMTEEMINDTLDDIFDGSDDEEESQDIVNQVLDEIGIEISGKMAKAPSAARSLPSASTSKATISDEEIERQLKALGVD
# In short: as §1
# [5] = target: T4, A0A087WWS1|Q96FV9 (UniProt Q96FV9)
# T4 sequence (whole entry): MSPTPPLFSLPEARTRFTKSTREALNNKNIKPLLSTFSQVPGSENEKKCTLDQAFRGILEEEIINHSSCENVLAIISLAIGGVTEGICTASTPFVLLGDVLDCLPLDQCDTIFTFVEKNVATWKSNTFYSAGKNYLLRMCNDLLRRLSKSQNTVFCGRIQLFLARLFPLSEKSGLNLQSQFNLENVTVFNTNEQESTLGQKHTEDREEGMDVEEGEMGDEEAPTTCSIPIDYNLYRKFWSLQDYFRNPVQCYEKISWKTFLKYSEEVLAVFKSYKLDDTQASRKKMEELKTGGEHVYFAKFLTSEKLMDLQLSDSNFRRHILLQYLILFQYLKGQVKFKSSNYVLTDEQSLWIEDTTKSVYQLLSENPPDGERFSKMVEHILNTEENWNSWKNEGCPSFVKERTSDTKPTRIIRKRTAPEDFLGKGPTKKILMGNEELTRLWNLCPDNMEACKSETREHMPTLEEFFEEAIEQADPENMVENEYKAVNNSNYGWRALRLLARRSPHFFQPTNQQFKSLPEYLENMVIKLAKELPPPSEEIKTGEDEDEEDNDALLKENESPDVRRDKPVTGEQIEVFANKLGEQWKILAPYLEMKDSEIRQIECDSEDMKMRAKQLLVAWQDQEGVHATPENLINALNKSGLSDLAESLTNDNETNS
# In short: as §1
structure (smiles),measurement,setting,value
Nc1ncnc2c1ncn2[C@@H]1O[C@H](COP(=O)(O)OP(=O)(O)NP(=O)(O)O)[C@@H](O)[C@H]1O [adenylyl imidodiphosphate],NP40-soluble protein abundance,[1]; concentration: 6mM,1.01 ± 0.033
same,NP40-soluble protein abundance,[1]; concentration: 8mM,1.004 ± 0.0073
same,NP40-soluble protein abundance,[1]; concentration: 10mM,0.997 ± 0.035
same,NP40-soluble protein abundance,[2]; concentration: 1mM,1.01 ± 0.02
same,NP40-soluble protein abundance,[2]; concentration: 2mM,1.07 ± 0.036
same,NP40-soluble protein abundance,[2]; concentration: 4mM,1.01 ± 0.044
same,NP40-soluble protein abundance,[2]; concentration: 6mM,0.976 ± 0.023
same,NP40-soluble protein abundance,[2]; concentration: 8mM,0.967 ± 0.011
same,NP40-soluble protein abundance,[2]; concentration: 10mM,0.991 ± 0.04
same,NP40-soluble protein abundance,[3]; concentration: 1mM,1.04 ± 0.038
same,NP40-soluble protein abundance,[3]; concentration: 2mM,1.12 ± 0.068
same,NP40-soluble protein abundance,[3]; concentration: 4mM,1.17 ± 0.05
same,NP40-soluble protein abundance,[3]; concentration: 6mM,1.28 ± 0.067
same,NP40-soluble protein abundance,[3]; concentration: 8mM,1.34 ± 0.094
same,NP40-soluble protein abundance,[3]; concentration: 10mM,1.43 ± 0.093
same,NP40-soluble protein abundance,[4]; concentration: 1mM,1.03 ± 0.024
same,NP40-soluble protein abundance,[4]; concentration: 2mM,1.03 ± 0.0098
same,NP40-soluble protein abundance,[4]; concentration: 4mM,1.03 ± 0.03
same,NP40-soluble protein abundance,[4]; concentration: 6mM,1.04 ± 0.018
same,NP40-soluble protein abundance,[4]; concentration: 8mM,1.03 ± 0.042
same,NP40-soluble protein abundance,[4]; concentration: 10mM,1.03 ± 0.014
same,NP40-soluble protein abundance,[5]; concentration: 1mM,1.35 ± 0.15
same,NP40-soluble protein abundance,[5]; concentration: 2mM,1.52 ± 0.22
same,NP40-soluble protein abundance,[5]; concentration: 4mM,1.64 ± 0.29
same,NP40-soluble protein abundance,[5]; concentration: 6mM,1.86 ± 0.46
same,NP40-soluble protein abundance,[5]; concentration: 8mM,1.96 ± 0.56
same,NP40-soluble protein abundance,[5]; concentration: 10mM,2.2 ± 0.76
